Potency and affinity values are given separately. Active and inactive are the calls of the source.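 Rule for the calls: active = cell killing, meaning signal decrease, with fitted half-maximal dose at or below ten times the top valid tested dose; inconclusive = poor fit, or flat curve with 30 to 70% signal loss; inactive = the rest.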
Experiment: ATP-based viability loss in HeLa cells – cell-based, CellTiter-Glo luminescence, cherry-pick samples, cytotoxicity control for MITF activator project, dose response (AID 540259)
Details: 24 h; series mostly up to 35 µM

| SMILES | outcome |
| --- | --- |
| O=C(CC(Nc1ccccc1)C(=O)O)c1ccccc1 (configuration not stated) | inactive |
| CCCCC(=O)Nc1sc2c(c1C#N)CC(C)(C)OC2 | inactive |
| O=c1nc(/C=C/c2ccc(O)c(O)c2)oc2ccccc12 | inactive |
| C=CCNC(=O)c1ccc2nc(Cc3ccc(OC)cc3)oc2c1 | inactive |
| c1cnc2nc(-c3ccc4c(c3)OCO4)cn2c1 | inactive |
| O=C(c1noc2c1CCCC2)N1CCc2ccccc2C1 | inactive |
| COc1ccc(NC(=O)C2Cc3ccccc3O/C2=N\O)cc1 (configuration not stated) | inactive |
| C/C(=N\OC(=O)Nc1ccccc1)c1ccc(C)cc1 | inactive |
| c1ccc2c(Nc3nnc(-c4ccncc4)s3)cccc2c1 | inactive |
| CC(C)(C)c1ccc(SCCc2ccccn2)cc1 | inactive |
| C=CCn1cnc2c(nnn2-c2ccc(C)c(C)c2)c1=O | inactive |
| COc1ccc(/C=C2\SC(=O)N(CCNC(=O)C3CC4C=CC3C4)C2=O)cc1 (configuration not stated) | inactive |
| O=C(N/N=C/c1ccccc1C(F)(F)F)c1ccc(O)cc1 | inactive |
| Cc1ccc(N2C(=O)S/C(=C/c3cn(C)c4ccccc34)C2=O)cc1 | inactive |
| CCN(CC)CC(=O)Nc1scc2c1c(=O)oc1ccccc12 | inactive |
| Cc1ccc(-c2cn(-c3ccccc3)c(=S)[nH]2)cc1C | inactive |
| Cc1ccn2cc(C(=O)Nc3nnc(C)s3)nc2c1 | inactive |
| CCN1CCN(c2cc3c(nn2)Oc2ccccc2N3C)CC1 | inactive |
| O=C(NOCc1ccccc1)OCc1ccccc1 | inactive |

| SMILES | outcome |
| --- | --- |
| CN(C)c1ccc(/C=C/c2cccc[n+]2[O-])cc1 | inactive |
| CCC(C)c1ccc(NC(=O)Nc2cccnc2)cc1 (configuration not stated) | inactive |
| Cc1ccc(CNc2nc(C)cs2)cc1 | inactive |
| O=C(NC1=NCCS1)c1ccc(Cl)s1 | inactive |
| CN1CCN(/N=C/c2ccc(Br)cc2)CC1 | inactive |
| Brc1ccccc1-n1nnc(-c2nccs2)n1 | inactive |
| CC(C)(C)n1ncc2c(=O)n(CC(=O)c3ccccc3)cnc21 | inactive |
| COc1ccc(C(=O)CN2Cc3ccccc3C2=N)cc1 | inactive |
| O=C(N/N=C/c1ccsc1)c1ccc2c(c1)OCO2 | inactive |
| Clc1ccc(-c2nc(C3CCCCC3)no2)cc1 | inactive |
| C#CCSc1nnc(-c2ccc(O)cc2)o1 | inactive |
| Nc1ccc(-c2nc3ncccc3o2)c(O)c1 | inactive |
| Nc1ccc(-c2nnc(-c3ccc(N)cc3)o2)cc1 | inactive |
| Nc1nc(CSc2ccccn2)nc(Nc2ccccc2)n1 | inactive |
| COc1ccc(NC(=O)Nc2ccc(Br)cn2)cc1 | inactive |
| COc1c(C)cccc1C(=O)Nc1ccc(N2CCN(S(C)(=O)=O)CC2)cc1 | inactive |
| COc1ccc(/C=N/Nc2nccnc2Cl)c(OC)c1 | inactive |
| Cc1ccc2c(CN3CCC(C)CC3)cc(=O)oc2c1C | inactive |
